# High-throughput results deposited in PubChem BioAssay by National Center for Advancing Translational Sciences (NCATS).
# Shown is part of a subset that was picked to be rich in hits.
# IMPase Li cell = cell-permeable IMPase inhibitors with lithium potentiation. CHO-M1 cells, IP1 TR-FRET (IP-One), carbachol + lithium. Potency, µM (top dose mostly 59.4 µM), inactives show at the top dose activity, negative = IMPase inhibition, actives largely listed as inhibitors. 210,000 compounds, 0.35% hits. AID 1457;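 note: IP1 builds up when IMPase is blocked and the TR-FRET signal falls; plate controls were basal vehicle for no effect and high inhibitor control for full effect; nearly all actives have a fitted effect of over 50% in size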
#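 CHO cells stably expressing M1 receptor (2000/well) were cultured 16–30 h, then exposed to compounds with a small lithium addition for 30 min at 37C. IP1 was measured by TR-FRET competition; AC50 from Hill fits.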
# NPSR antagonist = blocks cAMP signaling of the human neuropeptide S receptor; 220,000 compounds, 1% hits; AID 1461; CHO-NPSR cells, cAMP TR-FRET, antagonist mode; Q6W5P4; Potency, µM (series often up to 38.3 µM), for the others: at the top dose activity change, negative = inhibition, actives largely listed as inhibitors; note: nearly all actives have a fitted effect of over 50% in size
# Target sequence (Q6W5P4 whole entry, looked up): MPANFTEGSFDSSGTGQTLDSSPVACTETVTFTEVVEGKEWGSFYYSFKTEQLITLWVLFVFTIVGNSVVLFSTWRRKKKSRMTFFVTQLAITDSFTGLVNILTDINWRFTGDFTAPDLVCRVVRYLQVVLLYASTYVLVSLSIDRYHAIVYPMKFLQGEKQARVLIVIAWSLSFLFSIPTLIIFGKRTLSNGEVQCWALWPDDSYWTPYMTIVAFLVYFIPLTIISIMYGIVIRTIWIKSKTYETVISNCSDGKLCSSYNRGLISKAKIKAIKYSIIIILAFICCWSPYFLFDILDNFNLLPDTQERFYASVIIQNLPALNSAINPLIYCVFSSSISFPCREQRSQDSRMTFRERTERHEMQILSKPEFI
# ERK EGF inh = inhibitors of EGF-stimulated ERK signaling pathway; Potency, µM (top dose mostly 11.5 µM), without a hit: top-dose activity change, negative = inhibition, most hits filed as inhibitors; HEK293-V1b, EGF-stimulated phospho-ERK AlphaScreen; 130,000 compounds, 0.41% hits; AID 1454;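 note: plate controls were stimulated vehicle wells for no effect and unstimulated vehicle basal for full effect; nearly all actives have a fitted effect of over 55% in size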
#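 Stably V1b-transfected HEK293 cells; 30 min compound, then EGF 25 nM final for 5 min at 37C; 10 min lysis; phospho-ERK by AlphaScreen after 5 hr beads at room temperature.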
# An asterisk follows results filed as active; ? = inconclusive; nt = no result given; [ ] = dose if it differs, or a comment. Calls come from the whole dose curve; as a rule, active = well fitted curve in the direction sought with a large enough effect; inconclusive = small, poorly fitted or top-dose-only effect, or another doubt; inactive = no such curve, though single readings can be large; an effect the other way counts as inactive or inconclusive. Unless noted, % is set by controls: 0 for no effect and ±100 for the full control effect; potency is the fitted concentration of half-maximal effect.
SMILES,IMPase Li cell,NPSR antagonist,ERK EGF inh
CCOC(=O)c1sc(-c2ccc(OC)cc2)cc1NC(C)=O,11.2µM*,-47.1%,6.2%
O=C(O)c1cccc(Cl)c1Cl,12.6%,nt,nt
CC(=O)N[C@@H]1CONC1=O,1.4%,nt,nt
O=C(CSCc1ccccc1)Nc1ccc(Cl)cn1,32.7%[38.3 µM],-5.7%[46.1 µM],nt
Cc1ccc2nc(N3C(=O)C(O)=C(C(=O)c4ccc(C)o4)C3c3cccc(O)c3)sc2c1 (stereo not drawn),8.91µM*,-58.2%,-5.9%
COC(=O)N1CCC2(CCCN(C(=O)Nc3ccccc3)C2)CC1,-1.2%,nt,-6.2%
COc1ccc(-n2nc3cc(C)c(NC(=S)NC(=O)c4ccccc4C)cc3n2)cc1,12.6µM*,?,nt
O=c1cc(-c2cccc(-c3ccc(C(F)(F)F)cc3)c2)c2cc3c(cc2o1)OCO3,4.7%,nt,nt
CCOC(=O)c1c(CSC(=N)N)n(C)c2cc(Br)c(OC(C)=O)cc12,nt,-32.5%,8.0%[57.5 µM]
Cc1ccc(-c2csc(NC(=O)CN3C(=O)CCC3=O)n2)cc1,5.2%,17.2%,3.8%
NC1(C(=O)O)CCc2cc(C(=O)O)ccc21 (stereo not drawn),1.1%,-11.2%[46.1 µM],16.4%
c1ccc(Nc2nc(-c3ccoc3)nc3ccccc23)cc1,-0.6%,nt,nt
CCN1CCCC1Cn1c(-c2ccccc2)nc2c(NC3CCCCC3)nc(C)nc21 (stereo not drawn),6.0%,nt,0.0%
COc1ccc2[nH]cc(CCNc3cc(-c4ccccc4OC)ncn3)c2c1,2.2%,nt,nt
O=C(O)CCCN1C(=O)/C(=C/c2cn(-c3ccccc3)nc2-c2cccs2)SC1=S,28.5%,3.16µM*,-21.7%
CC1=NN(c2cccc(C(=O)O)c2)C(=O)/C1=C\C=C/c1ccccc1,27.2%,7.94µM*,?
O=C1c2ccccc2-c2ccc(N=[N+]([O-])c3ccc4c(c3)C(=O)c3ccccc3-4)cc21,-7.1%,nt,nt
O=C(O)c1cc(-c2ccc(/C=C3/SC(=S)N(Cc4ccccc4)C3=O)o2)ccc1Cl,4.9%,10µM*,-2.7%
CCOC(=O)c1c(-c2ccc(F)cc2)csc1NC(=O)C1CC=CCC1C(=O)O (stereo not drawn),0.5%,-22.3%,-6.8%
Clc1ccc(-c2ncc3ccccn23)cc1,25.7%,41.3%,31.6µM*
CCc1nnc(NC(=O)CSc2nc3ccccc3s2)s1,-2.7%,-2.3%[46.1 µM],nt
CCN(CC)CCCn1c(=S)[nH]c2ccccc2c1=O,34.1%[38.3 µM],-23.3%[46.1 µM],nt
Cn1cc(-c2nc3cnc(Oc4ccccc4)nc3n(C)c2=O)c2ccccc21,7.08µM*,nt,nt
Cc1ccc(Cn2c(=N)c(C#N)cc3c(=O)n4cccc(C)c4nc32)cc1,8.6%,-15.1%,6.8%
O=C(O)c1cccc2c1C(=O)c1ccccc1C2=O,-1.4%,6.4%,8.0%
SMILES,IMPase Li cell,NPSR antagonist,ERK EGF inh
CC1(C)O[C@@H]2C[C@H]3[C@@H]4CCC5=CC(=O)C=C[C@]5(C)[C@@]4(F)[C@@H](O)C[C@]3(C)[C@]2(C(=O)CO)O1,4.0%,-13.3%,2.0%[57.5 µM]
Cc1ccc2[nH]c3c(=S)nc[nH]c3c2c1,12.6µM*,-53.9%,-18.3%
Cc1c(-c2ccc(Br)cc2)nc2ccccn12,nt,-29.1%[46.1 µM],nt
Cc1cc2cc3c(cc2nc1SCC(=O)O)CCC3,3.55µM*,58.4%,-5.7%
COc1ccc(NS(=O)(=O)c2ccc(NC(=S)NC(=O)/C=C/c3ccccc3)cc2)nn1,4.8%,7.94µM*,6.7%
C=CCc1ccccc1OCC(O)CNC(C)C (stereo not drawn),2.8%,17.0%,16.6%
N=C(N)S[C@H]1c2ccccc2-c2cc([N+](=O)[O-])ccc21,-3.2%,nt,nt
CCCC(c1nnnn1C1CCCC1)N1CCN(C(=O)c2ccco2)CC1 (stereo not drawn),12.3%[38.3 µM],12.6µM*,nt
C1CCCNCC1,7.9%,nt,nt
O=C(c1cccc(C(F)(F)F)c1)C1CCCN(C(=O)CCn2cnnn2)C1 (stereo not drawn),nt,4.5%,-3.3%[57.5 µM]
CC(C)(C)c1ccc(-c2cn(-c3ccc(Br)cc3)c3[n+]2CCCS3)cc1,24.0%,10µM*,4.6%
Nc1nccc(Nc2ccc(S(N)(=O)=O)cc2)n1,0.5%,nt,nt
Cc1c(Nc2cc(N3CCOCC3)c3nonc3c2[N+](=O)[O-])c(=O)n(-c2ccccc2)n1C,4.0%,3.3%,-7.3%
COC(=O)C1(C(=O)OC)C/C=C\C/C=C\c2ccccc2[C@@H]1C[N+](=O)[O-],10.5%,nt,-9.0%
COc1ccc(NC(=O)CCC(=O)c2ccc(-c3ccccc3)cc2)cc1,31.6µM*,-5.8%[46.1 µM],nt
CC(=O)NCCNc1ccnc(-c2ccccc2C(F)(F)F)n1,-9.0%,nt,nt
O=C(c1ccccc1)c1ccc2n1CC[C@H]2C(=O)O,7.9%,nt,14.4%[25.7 µM]
COC(=O)Sc1nnc(-c2ccc(Br)cc2)o1,10µM*,-16.7%[46.1 µM],nt
Clc1ccccc1-c1ncc2ccccn12,-3.0%,7.3%,-0.7%
O=C(Nc1ccc2c(c1)OCO2)c1cnn2c(C(F)(F)F)cc(-c3ccco3)nc12,21.3%[38.3 µM],-15.5%[46.1 µM],nt
CC(C)(C)c1ccc(OCC2CO2)cc1 (stereo not drawn),-11.2%,nt,nt
Oc1ccc(N=Nc2cccc(C(F)(F)F)c2)cc1C=Nc1ccc(N2CCOCC2)cc1,-1.2%,7.94µM*,-1.0%
CCOC(=O)c1sc2nc(C)nc(SCC(=O)NC3CCS(=O)(=O)C3)c2c1C (stereo not drawn),12.6µM*,-38.9%,20.4%
COc1ccc(C(=O)Nc2ccc(C(=O)OCC(=O)c3ccccc3)cc2)cc1,-2.7%[38.3 µM],17.8%[46.1 µM],nt
O=C(Nc1cnn(C23CC4CC(CC(C4)C2)C3)c1)c1cnn2c(C(F)(F)F)cc(-c3ccco3)nc12,45.0%[38.3 µM],7.94µM*,nt
SMILES,IMPase Li cell,NPSR antagonist,ERK EGF inh
Cc1c(Nc2cc(Cl)c3nonc3c2[N+](=O)[O-])c(=O)n(-c2ccccc2)n1C,25.2%,6.31µM*,?
O=C(CC(c1ccccc1)c1ccccc1)Nc1ccc(Cl)cn1,19.3%[38.3 µM],10µM*,nt
CC1CCC2(CC1)NC(=O)N(CC(=O)Nc1nc(-c3ccc(F)cc3)cs1)C2=O (stereo not drawn),14.1µM*,18.3%[46.1 µM],nt
COC(=O)c1ccccc1S(=O)(=O)N1CCc2nc(-c3ccc(OC)cc3C)c3c(c2C1)CO[C@@H](c1ccccc1)C3,4.1%,nt,nt
COc1ccc(S(=O)(=O)NCCN2CCNC2=O)cc1OC,nt,-9.1%,-14.7%[57.5 µM]
Cc1ccc(/C=C2\SC(=S)N(Cc3ccccc3)C2=O)o1,4.2%[38.3 µM],-10.5%[46.1 µM],nt
O=C(NCc1nc(-c2ccc(C(F)(F)F)cc2)no1)Nc1cc(Cl)cc(Cl)c1,nt,-53.5%,-18.7%[57.5 µM]
COc1cc(C2C(C(=O)c3ccc(C)o3)=C(O)C(=O)N2c2cc(C)on2)cc(OC)c1OC (stereo not drawn),-5.5%[38.3 µM],-23.7%[46.1 µM],nt
CCNc1ncc2nc(-c3ccccc3)c(=O)n(Cc3cccs3)c2n1,3.4%,nt,nt
Cc1nnc(N/N=C/c2cc([N+](=O)[O-])c(N3CCC(C)CC3)cc2N2CCC(C)CC2)n1N,51.5%[38.3 µM],10µM*,nt
COc1cccc(-c2nc(NC3CCNCC3)c3ccccc3n2)c1,32.4%,nt,nt
C=CC(=O)OCCCC,-9.6%,nt,nt
COc1cc(/C=C2/C(=O)ON=C2c2ccccc2)ccc1O,13.3%,?,?
Cc1c(C(=O)Nc2ccncc2)sc2nc(-c3ccc(F)cc3)cn12,-101.4%[38.3 µM],?,nt
